Screening data: PubChem BioAssay, Sanford-Burnham Center for Chemical Genomics
CYP2C9 act – CYP2C9 (human) activation; P11712; recombinant CYP2C9, luciferin-H conversion, luminescence; hits give high values; factor 1 = untreated enzyme, 0 = blocked; activation factor at 5 µM; 96,000 tested, 1.4% active; AID 1024;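 active = activation factor of 2 or more for CYP2C9 at a 5 µM dose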;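 also: 0 = sulfaphenazole-blocked wells and 1 = vehicle-only wells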
CYP2C19 inh – blocks human cytochrome P450 2C19; inhibition, % at 5 µM; P33261; AID 778; CYP2C19 Supersomes, luciferin-H EGE luminescence, 30 min; 96,000 tested, 21% active;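 active = CYP2C19 inhibition above a set limit at 5 µM in the primary screen, cut at about 50% in these data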;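 also: plate controls were negative control wells for no effect and 2.5 mM tranylcypromine positive control for full effect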
Target sequence (P33261 whole entry, looked up): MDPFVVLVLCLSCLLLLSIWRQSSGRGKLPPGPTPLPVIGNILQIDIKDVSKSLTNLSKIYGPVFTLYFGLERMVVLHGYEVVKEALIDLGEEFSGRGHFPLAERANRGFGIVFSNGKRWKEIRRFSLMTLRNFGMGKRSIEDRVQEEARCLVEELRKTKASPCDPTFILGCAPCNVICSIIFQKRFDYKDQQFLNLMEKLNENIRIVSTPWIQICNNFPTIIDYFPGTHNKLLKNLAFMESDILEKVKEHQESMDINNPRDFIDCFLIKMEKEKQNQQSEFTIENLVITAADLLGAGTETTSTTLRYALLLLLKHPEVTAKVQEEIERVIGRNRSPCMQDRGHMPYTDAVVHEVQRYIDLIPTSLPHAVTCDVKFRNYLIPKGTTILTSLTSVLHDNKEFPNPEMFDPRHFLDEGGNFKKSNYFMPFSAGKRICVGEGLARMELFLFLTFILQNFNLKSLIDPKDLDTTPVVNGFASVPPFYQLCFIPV
CYP2C9 inhib – inhibitors of human CYP2C9 | P11712 | CYP2C9 Supersomes, luciferin-H conversion, luminescence | inhibition, % at 5 µM | 96,000 tested, 20% active | AID 777;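 active = blocking of liver enzyme CYP2C9 beyond about 50% at 5 µM, limit read from the data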
CYP2C19 activ – activators of human cytochrome P450 2C19 | P33261 | recombinant CYP2C19, luciferin-H EGE luminescence; hits give high values; 0 = fully inhibited enzyme, 1 = untreated enzyme | activation factor at 5 µM | 96,000 tested, under 10 active;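 active = activation factor of at least 2 at 5 µM in the primary screen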;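 also: 0 = wells with 2.5 mM tranylcypromine and 1 = vehicle-only wells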
Starred values were filed as active, the others as inactive. Only some compounds are listed: those with a hit (about 31% of all), similar ones and a draw of the others.

SMILES	CYP2C9 act	CYP2C19 inh	CYP2C9 inhib	CYP2C19 activ
Cc1ccc(C)c(N(CC(=O)NCc2ccc3c(c2)OCO3)C(=O)CCC(=O)Nc2ccccn2)c1	0.5	63.1*	50.4*	0.4
O=C(COc1cccc(Oc2ccccc2)c1)Nc1ncccn1	0.9	38.0	11.4	0.6
OC1CN=C2C=CC=CN2C1 (stereo unspecified)	0.9	-2.7	7.5	1
O=Nc1c(O)n(Cc2ccc(Cl)c(Cl)c2)c2ccccc12	0.4	50.7*	61.5*	0.5
O=C(Nc1ccccc1)c1ccc(S(=O)(=O)N2CCCC2)cc1	0.7	1.3	33.6	1
Cc1ccc(C(=O)CC2(O)C(=O)N(Cc3ccccc3Cl)c3ccccc32)o1 (stereo unspecified)	1.4	55.2*	-43.5	0.4
CCOC(=O)C(Oc1ccc(=O)[nH]n1)C(C)=O (stereo unspecified)	1.1	45.3	-13.8	0.5
Cn1cnnc1SCC(=O)Nc1ccc2nc(SCc3ccccc3)sc2c1	0.8	32.1	20.0	0.7
CCCn1nc2cc(C(=O)NC3CCCc4ccccc43)ccc2c1OCC (stereo unspecified)	1.1	3.7	-11.3	1
c1ccc(COc2cccc(CN3CCN(c4ccccn4)CC3)c2)cc1	0.3	44.5	69.6*	0.6
Cc1cc(OCCCCN2C(=O)NC(C)(C)C2=O)cc(C)c1Cl	1	76.3*	-3.5	0.2
CCCCn1nc2cc(C(=O)NCc3ccc(OC(F)(F)F)cc3)ccc2c1OC	0.9	16.5	11.1	0.8
CC(=O)NC1=NN(C(C)=O)C(c2sccc2C)S1 (stereo unspecified)	0.8	34.4	21.2	0.7
CC(=O)C1=C(C)N(Cc2ccco2)C(=O)C1(NC(=O)C1CCCCC1)C(F)(F)F (stereo unspecified)	0.7	-7.8	26.8	1.1
CCN(CC)S(=O)(=O)c1ccc(NC2c3ncccc3C(=O)N2Cc2ccccc2)cc1 (stereo unspecified)	0.7	14.2	29.3	0.9
O=C1CC(c2ccccc2)CC(O)=C1C=NC1CCCCCC1 (stereo unspecified)	0.7	36.7	25.1	0.6
OC(CNCc1ccco1)Cn1c2ccccc2c2ccccc21 (stereo unspecified)	0.7	64.9*	32.2	0.4
CC(NC(=O)CSc1ncccn1)c1ccccc1 (stereo unspecified)	0.9	78.2*	6.9	0.2
COc1ccc(CC(=O)Nc2nc(C)cs2)cc1OC	0.7	59.8*	29.8	0.4
Cc1cc(C)cc(OCc2nnc(SCC(=O)N3CCN(c4ccccc4)CC3)o2)c1	0.8	38.8	21.3	0.6
COc1ccc(/C=C2\SC(=O)N(CCNC(=O)Cn3cnnn3)C2=O)cc1	0.3	54.2*	70.4*	0.5
O=C(O)C1CCCCC1C(=O)NCCCn1ccnc1 (stereo unspecified)	0.9	15.9	13.7	0.8
COc1nc(N(c2ccccc2)c2ccccc2)nc(-n2ccnc2)n1	0.4	85.7*	63.6*	0.1
O=C1OCCC1Sc1ncnc2sccc12 (stereo unspecified)	1.3	-6.6	-28.8	1.1
CCOC(=O)C1CCN(c2c(NC3CCCCCCC3)c(=O)c2=O)CC1	0.9	8.3	13.4	0.9
SMILES	CYP2C9 act	CYP2C19 inh	CYP2C9 inhib	CYP2C19 activ
N/C(=N\OC(=O)c1ccc(Br)cc1)c1ccccc1	1	-2.8	4.9	1
COc1cccc(C2C(C(C)=O)=C(O)C(=O)N2CCc2c[nH]c3ccccc23)c1 (stereo unspecified)	0.3	-4.0	70.2*	1
COc1ccccc1N1CCN(c2nc3ccccc3nc2C(C#N)C(=O)OC(C)C)CC1 (stereo unspecified)	0.3	33.7	66.3*	0.7
CCc1nc2ccccc2n1Cc1cc(=O)n2cc(C)ccc2n1	0.6	16.5	35.9	0.8
c1ccc(-n2ncc3c(NCc4cccs4)ncnc32)cc1	0.2	60.5*	80.9*	0.4
Cc1cc(=O)n(C)c(=O)n1CC(=O)N1CCCCCC1	1.1	-15.0	-8.5	1.1
CC(C)CNC(=O)CCCc1c[nH]c2ccccc12	2.1*	63.3*	-113.6	0.4
Cn1nc(C(=O)N2CCc3ccccc3C2)c2ccccc2c1=O	0.5	58.4*	53.8*	0.4
CNC(=O)COc1ncnc2sc(C)c(C)c12	1.1	-9.0	-11.2	1.1
CC(=O)/C=C(/C)NC(Cc1c[nH]c2ccccc12)C(=O)O (stereo unspecified)	1.1	-8.5	-11.8	1.1
COc1ccc(C2C(C#N)=C(N)OC3=C2C(=O)CC(C)C3)c(OC)c1OC (stereo unspecified)	0.4	9.9	58.0*	0.9
Nc1nnc(SCc2ccc(F)cc2Cl)s1	0.9	90.8*	11.2	0.1
Cc1ccc(C(=O)CSc2nnnn2C(C)C)c(C)c1	0.7	76.7*	34.5	0.2
COc1ccc(-n2nnnc2SCC(=O)NCc2ccco2)cc1OC	2.2*	19.0	-123.8	0.8
CC(=O)n1nc(-c2ccco2)nc1SCc1ccccc1	0.7	66.2*	30.9	0.3
Cc1cccc(OCC(O)CN2CCN(C3CCCCC3)CC2)c1 (stereo unspecified)	0.9	5.8	8.0	0.9
CCOc1ccc(C2NC(=O)NC(C)=C2C(=O)OC)cc1C (stereo unspecified)	0.7	42.7	29.4	0.6
CCCOc1cc(C)c(S(=O)(=O)n2ccc(C)n2)cc1C	0.6	69.9*	37.4	0.3
COc1ccccc1OC(=O)c1cc(Cl)nc2ccccc12	0.3	13.7	74.6*	0.9
CC1CCN(C(=O)CSc2nc3c(cnn3-c3ccccc3)c(=O)[nH]2)CC1	0.6	3.7	37.0	1
CCN(CC)C(=O)CSc1nc2ccccc2c(=O)n1CCC(=O)NCc1ccc(F)cc1	0.1	57.0*	91.6*	0.4
COc1ccc(-c2cc(C(F)(F)F)nc(SCC(=O)Nc3sc4c(c3C#N)CCC4)n2)cc1	0.3	28.1	68.3*	0.7
O=C(OC1CCOC1=O)c1cc(-c2ccccc2)nc2ccccc12 (stereo unspecified)	0.1	48.7	88.3*	0.5
O=C1c2oc3ccccc3c(=O)c2C(c2cccc(F)c2)N1CCCO (stereo unspecified)	0.9	50.1*	8.1	0.5
CCOC(=O)c1ccc2nc(NC(NC(C)=O)(C(=O)OC)C(F)(F)F)sc2c1 (stereo unspecified)	0.8	40.0	22.0	0.6
SMILES	CYP2C9 act	CYP2C19 inh	CYP2C9 inhib	CYP2C19 activ
CCOC(=O)N1CCN(C(=O)c2cccc(OC)c2O)CC1	1	57.3*	4.1	0.4
O=C1CC(N2CCN(c3nc4ccccc4s3)CC2)C(=O)N1Cc1cccs1 (stereo unspecified)	0.3	47.6	68.9*	0.5
Cc1ccc(CN2C(=O)CCC2C(=O)NCc2ccco2)cc1 (stereo unspecified)	1	17.7	1.8	0.8
Cc1nc(SCc2cccc(Oc3ccccc3)c2)n[nH]1	0.7	40.1	25.8	0.6
COc1nnc(-c2ccc(N3CCOCC3)c(NC(=O)c3ccc(C)cc3)c2)c2ccccc12	0.6	28.4	43.3	0.7
Clc1ccc2[nH]c3c(NCC4CCCO4)ncnc3c2c1 (stereo unspecified)	0.2	73.6*	81.0*	0.3
Cc1cc(NC(NC(=O)c2ccco2)(C(F)(F)F)C(F)(F)F)no1	0.9	11.1	10.6	0.9
CCc1ccc2c(COC(=O)c3n[nH]c4ccccc34)cc(=O)oc2c1	0.2	57.9*	80.6*	0.4
